Assay results taken from PubChem BioAssay (NCI).
About 79,000 compounds went through this panel and 15% of them were active in at least one assay; those are over-represented in the sample as a whole. Calls of active or inactive are those of the source. Cut-off read from the data, not from the text of the source: active = growth inhibition above about 70%; inactive = the rest.

Legend:
[1] = NCI Yeast Anticancer Drug Screen. Data for the rad52 strain (AID 147);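 note: 0% = growth of vehicle-treated control cultures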; conditions: S. cerevisiae rad52 mutant growth inhibition, hits give high values
Procedure, shortened: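 Read-out: growth inhibition versus vehicle-treated controls. Cells were a DNA repair-deficient yeast strain treated with compounds.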

[2] = NCI Yeast Anticancer Drug Screen. Data for the wt1 strain (AID 149);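 note: 0% = growth of vehicle-treated wt1 cultures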; conditions: S. cerevisiae wt1 strain (SPY 50644) growth inhibition, hits give high values
Procedure, shortened: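 The wt1 strain was treated with compounds, and growth was compared with vehicle-treated cultures to give inhibition.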

[3] = NCI Yeast Anticancer Drug Screen. Data for the rad50EPP+ strain (AID 151);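 note: 0% = growth of vehicle-treated control cultures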; conditions: S. cerevisiae rad50 mutant strain, hits give high values
Procedure, shortened: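 Growth inhibition read against vehicle controls in rad50EPP+ yeast, a strain altered in DNA damage repair, after compound exposure.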

[4] = NCI Yeast Anticancer Drug Screen. Data for the mgt1 strain (AID 153); conditions: S. cerevisiae mgt1 mutant growth inhibition, hits give high values
Procedure, shortened: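 mgt1 yeast grown with test compound; read-out is growth inhibition versus vehicle-treated cultures.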

[5] = NCI Yeast Anticancer Drug Screen. Data for the rad50 strain (AID 155);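 note: 0% = growth of vehicle-only cultures of the same strain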; conditions: S. cerevisiae rad50 strain growth inhibition, hits give high values
Procedure, shortened: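 Cells are treated with compound, grown, and their growth is then scored against vehicle-only cultures of the same repair-deficient yeast strain.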

[6] = NCI Yeast Anticancer Drug Screen. Data for the mec2-1 strain (AID 157); conditions: S. cerevisiae mec2-1 strain, hits give high values
Procedure, shortened: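 Yeast mec2-1 mutant treated with compound. Readout: growth inhibition vs vehicle controls.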

[7] = NCI Yeast Anticancer Drug Screen. Data for the rad14 strain (AID 159);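 note: 0% = growth of vehicle-treated control cultures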; conditions: S. cerevisiae rad14 strain growth inhibition, hits give high values
Procedure, shortened: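 Readout: yeast growth inhibition, referenced to vehicle-only cultures. Strain bears a defined alteration in DNA damage repair.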

[8] = NCI Yeast Anticancer Drug Screen. Data for the sgs1 mgt1 strain (AID 161);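 note: 0% = growth of cultures given vehicle only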; conditions: S. cerevisiae sgs1 mgt1 strain, hits give high values
Procedure, shortened: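 Test agents were incubated with a DNA-repair-mutant yeast strain. Growth was then read and compared against vehicle-treated controls.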

[9] = NCI Yeast Anticancer Drug Screen. Data for the CLN2oe strain (AID 163);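 note: 0% = growth of vehicle-only control cultures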; conditions: S. cerevisiae CLN2oe strain, hits give high values
Procedure, shortened: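 Read-out: yeast growth inhibition, expressed relative to vehicle-only controls. The strain bears an engineered cell-cycle alteration.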

[10] = NCI Yeast Anticancer Drug Screen. Data for the cln2 rad14 strain (AID 165);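 note: 0% = growth equal to vehicle treated cultures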; conditions: S. cerevisiae cln2 rad14 strain, hits give high values
Procedure, shortened: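 cln2 rad14 yeast strain; compound exposure; growth inhibition read vs vehicle controls.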

[11] = NCI Yeast Anticancer Drug Screen. Data for the bub3 strain (AID 167); conditions: S. cerevisiae bub3 mutant strain, hits give high values
Procedure, shortened: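 Part of a panel of yeast mutants defective in DNA damage repair or cell cycle regulation. Each strain is grown with compound, and inhibition is calculated relative to solvent-treated cultures.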

[12] = NCI Yeast Anticancer Drug Screen. Data for the wt2 strain (AID 169);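 note: 0% = growth of vehicle-treated yeast cultures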; conditions: S. cerevisiae wt2 strain growth inhibition, hits give high values
Procedure, shortened: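 Read-out: growth inhibition versus vehicle-treated control cultures after compound exposure of the yeast strain.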

[13] = NCI Yeast Anticancer Drug Screen. Data for the mlh1 strain (AID 171);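 note: 0% = growth of vehicle-treated control cultures of the same strain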; conditions: S. cerevisiae mlh1 strain growth inhibition, hits give high values
Procedure, shortened: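 Read-out: growth inhibition versus vehicle controls. Strain: engineered yeast with a defined DNA repair or cell cycle defect, compound-treated.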

[14] = NCI Yeast Anticancer Drug Screen. Data for the sgs1 strain (AID 173);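 note: 0% = growth of vehicle-only control cultures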; conditions: S. cerevisiae sgs1 mutant, hits give high values
Procedure, shortened: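 Read-out: yeast growth inhibition relative to vehicle controls, following compound exposure of a strain with a defined DNA repair/cell cycle alteration.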

[15] = NCI Yeast Anticancer Drug Screen. Data for the mlh1 rad18 strain (AID 175); conditions: S. cerevisiae mlh1 rad18 strain growth inhibition, hits give high values
Procedure, shortened: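 Yeast w/ defined DNA-repair lesions; compound exposure; growth vs vehicle controls → % inhibition.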

[16] = NCI Yeast Anticancer Drug Screen. Data for the rad18 strain (AID 177); conditions: S. cerevisiae rad18 mutant growth inhibition, hits give high values
Procedure, shortened: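 Readout: growth inhibition vs vehicle controls. Cells: genetically altered yeast strain, DNA repair defect.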

[17] = at 5.0 µM (retest, dose inferred, filed as 0.5)
[18] = at 50.0 µM (retest, dose inferred, filed as 5.0)

Measured: growth inhibition

CCOC(=O)C(NC(=O)c1ccccc1)(N1CCN(c2cc3c(cc2F)c(=O)c(C(=O)O)cn3C2CC2)CC1)C(F)(F)F (stereo unspecified)
active: [1]; at 100.0 µM 75% | [5]; [18] 76% | [5]; at 50.0 µM 74.6% | [5]; at 100.0 µM 79%
inactive: [1]; at 1.2 µM -1% | [1]; at 3.7 µM 2% | [1]; at 11.0 µM 11% | [1]; at 33.0 µM 35% | [2]; at 1.2 µM -2% | [2]; at 3.7 µM -1% | [2]; at 11.0 µM -1% | [2]; at 33.0 µM 0% | [2]; at 100.0 µM 2% | [3]; at 1.2 µM -1% | [3]; at 3.7 µM 0% | [3]; at 11.0 µM 1% | [3]; at 33.0 µM 2% | [3]; at 100.0 µM 14% | [4]; at 1.2 µM 1% | [4]; at 3.7 µM 1% | [4]; at 11.0 µM 0% | [4]; at 33.0 µM 1% | [4]; at 100.0 µM 2% | [5]; at 1.2 µM 0% | [5]; at 3.7 µM 5% | [5]; [17] -7% | [5]; at 11.0 µM 14% | [5]; at 33.0 µM 47% | [6]; at 1.2 µM -1% | [6]; at 3.7 µM -2% | [6]; [17] -6% | [6]; at 11.0 µM 0% | [6]; at 33.0 µM 2% | [6]; [18] -27% | [6]; at 50.0 µM 3.05% | [6]; at 100.0 µM 3% | [7]; at 1.2 µM 0% | [7]; at 3.7 µM 2% | [7]; at 11.0 µM 4% | [7]; at 33.0 µM 3% | [7]; at 100.0 µM 2% | [8]; [17] -6% | [8]; [18] -15% | [8]; at 50.0 µM -4.1% | [9]; at 1.2 µM -1% | [9]; at 3.7 µM 3% | [9]; at 11.0 µM 2% | [9]; at 33.0 µM 6% | [9]; at 100.0 µM 9% | [10]; [17] 41% | [10]; [18] -13% | [10]; at 50.0 µM 18.5% | [11]; at 1.2 µM -1% | [11]; at 3.7 µM 2% | [11]; [17] -15% | [11]; at 11.0 µM 3% | [11]; at 33.0 µM -39% | [11]; [18] 3% | [11]; at 50.0 µM -16.1% | [11]; at 100.0 µM 3% | [12]; at 1.2 µM -1% | [12]; at 3.7 µM -2% | [12]; at 11.0 µM -2% | [12]; at 33.0 µM -2% | [12]; at 100.0 µM 1% | [13]; at 1.2 µM -1% | [13]; at 3.7 µM -1% | [13]; at 11.0 µM 0% | [13]; at 33.0 µM 0% | [13]; at 100.0 µM 1% | [14]; at 1.2 µM -1% | [14]; at 3.7 µM 0% | [14]; at 11.0 µM 3% | [14]; at 33.0 µM 3% | [14]; at 100.0 µM 2% | [15]; [17] -21% | [15]; [18] 12% | [15]; at 50.0 µM -1.95% | [16]; at 1.2 µM -3% | [16]; at 3.7 µM -1% | [16]; at 11.0 µM 0% | [16]; at 33.0 µM 2% | [16]; at 100.0 µM 6%

COc1ccc(/C(C)=N/OC(=O)c2c(-c3ccccc3Cl)noc2C)cc1CN1CCOCC1
inactive: [1]; at 1.2 µM 21% | [1]; at 3.7 µM 23% | [1]; at 11.0 µM 19% | [1]; at 33.0 µM 34% | [2]; at 1.2 µM -7% | [2]; at 3.7 µM -10% | [2]; at 11.0 µM -14% | [2]; at 33.0 µM -7% | [2]; at 100.0 µM 39% | [3]; at 1.2 µM -36% | [3]; at 3.7 µM -39% | [3]; at 11.0 µM -41% | [3]; at 33.0 µM -32% | [3]; at 100.0 µM -27% | [4]; at 1.2 µM -3% | [4]; at 3.7 µM -5% | [4]; at 11.0 µM 0% | [4]; at 33.0 µM 36% | [5]; at 1.2 µM -39% | [5]; at 3.7 µM -28% | [5]; [17] 63% | [5]; at 11.0 µM -20% | [5]; at 33.0 µM 21% | [5]; at 50.0 µM 64.7% | [6]; at 1.2 µM -25% | [6]; at 3.7 µM 2% | [6]; [17] 68% | [6]; at 11.0 µM -12% | [6]; at 33.0 µM 7% | [6]; at 50.0 µM 14.3% | [6]; at 100.0 µM 50% | [7]; at 1.2 µM -8% | [7]; at 3.7 µM -17% | [7]; at 11.0 µM -20% | [7]; at 33.0 µM 45% | [8]; [17] -16% | [9]; at 1.2 µM -12% | [9]; at 3.7 µM -7% | [9]; at 11.0 µM 8% | [9]; at 33.0 µM 17% | [9]; at 100.0 µM 60% | [10]; [17] 46% | [10]; at 50.0 µM 45.8% | [11]; at 1.2 µM -6% | [11]; at 3.7 µM -7% | [11]; [17] 17% | [11]; at 11.0 µM -18% | [11]; at 33.0 µM 5% | [11]; at 50.0 µM 58.8% | [11]; at 100.0 µM 50% | [12]; at 1.2 µM -18% | [12]; at 3.7 µM -27% | [12]; at 11.0 µM -21% | [12]; at 33.0 µM -7% | [12]; at 100.0 µM 65% | [13]; at 1.2 µM -22% | [13]; at 3.7 µM -16% | [13]; at 11.0 µM -27% | [13]; at 33.0 µM 14% | [14]; at 1.2 µM -30% | [14]; at 3.7 µM -29% | [14]; at 11.0 µM -19% | [14]; at 33.0 µM 30% | [15]; [17] 53% | [15]; at 50.0 µM 57.4% | [16]; at 1.2 µM -16% | [16]; at 3.7 µM -14% | [16]; at 11.0 µM -2% | [16]; at 33.0 µM 21%
active: [1]; at 100.0 µM 75% | [4]; at 100.0 µM 87% | [5]; [18] 88% | [5]; at 100.0 µM 70% | [6]; [18] 98% | [7]; at 100.0 µM 91% | [8]; [18] 98% | [8]; at 50.0 µM 74.4% | [10]; [18] 97% | [11]; [18] 97% | [13]; at 100.0 µM 85% | [14]; at 100.0 µM 78% | [15]; [18] 85% | [16]; at 100.0 µM 74%
